Reference: PubChem BioAssay
Active and inactive are the calls of the source. Unless noted, the rule behind the calls is not given here.

Tests used:
[1] = system: Wnt5a (protein binding on small-molecule microarray); assay: small molecules binding Wnt5a protein – biophysical, small-molecule microarray, 635/667 nm fluorescence, primary screen (AID 1142); conditions: 635 nm fluorescence, higher = more signal;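 note: fluorescence read at 667 nm with signal to noise per printed feature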
[2] = ATP-based viability of Huh7 replicon cells – cell-based, CellTiter-Glo luminescence, basal, 48 h, cytotoxicity control for HCV replication inhibitor project, primary screen (AID 1143); conditions: higher = more signal, called active from +8 up or from −8 down;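 note: Huh7 hepatoma cells carrying a hepatitis C replication reporter with no stimulus; test concentration not given here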
[3] = Pseudomonas biofilm growth suppression – PAO1 strain, BacTiter-Glo luminescence, LB-PBS, primary screen (AID 1144); conditions: P. aeruginosa PAO1 biofilm, 12 h, higher = more signal
[4] = basal CRE-LacZ reporter activity in PC12 – cell-based, unstimulated, primary screen (AID 1145); conditions: no forskolin, luminescence, 4.5 h, higher = more signal, called active from +8 up or from −8 down
[5] = forskolin-driven CRE-LacZ activity in PC12 – cell-based, CRE-LacZ reporter, forskolin-stimulated, primary screen (AID 1146); conditions: luminescence, 4.5 h, higher = more signal, called active from +8 up or from −8 down;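 note: PC12 cells with 6xCRE LacZ reporter stimulated by forskolin 10 µM; beta-galactosidase reporter signal reflecting CREB driven transcription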
[6] = target: Streptavidin (Streptomyces avidinii) (UniProt P22629); assay: compounds binding control protein streptavidin – biophysical, small-molecule microarray, 635/667 nm fluorescence, artefact control for SMM compound annotation, primary screen (AID 1147); conditions: higher = more signal;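 note: signal reflects streptavidin binding to arrayed compounds as a control protein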
[7] = probe aInhba binding on compound microarray – biochemical, small-molecule microarray, 635/667 nm fluorescence, primary screen (AID 1148); conditions: higher = more signal;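 note: score merges 667nm spot fluorescence with signal-to-noise for antibody binding to printed compounds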
Torsin-1A (Homo sapiens) [8] = target: Torsin-1A (Homo sapiens) (UniProt O14656); assay: TOR1A wild-type binding on microarray – cell lysate, small-molecule microarray, lysate, 635/667 nm, primary screen (AID 1149); conditions: COS7 hTOR1A-WT lysate, 635 nm fluorescence, higher = more signal
Torsin-1A (Homo sapiens) [9] = target: Torsin-1A (Homo sapiens) (UniProt O14656); assay: torsin A mutant lysate binding on microarrays – cell lysate, small-molecule microarray, COS7 lysate, 635/667 nm fluorescence, primary screen (AID 1150); conditions: COS7 hTOR1A mutant lysate, 635 nm fluorescence, higher = more signal;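 note: score pools 667 nm emission and signal to noise measuring lysate protein binding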
[10] = system: Sonic hedgehog protein (Shh); assay: Sonic hedgehog microarray binding compounds – biochemical, small-molecule microarray, 635/667 nm fluorescence, primary screen (AID 1151); conditions: 635 nm fluorescence, higher = more signal;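 note: Shh protein binding to compounds spotted on small-molecule microarray slides; score combines spot fluorescence intensity with signal-to-noise across triplicate slides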
[11] = optical density shifts of acrAB sulA E. coli – strain DRC41, OD650, 48 h, E. coli filamentation inducer project, primary screen (AID 1152); conditions: higher = more signal, called active from +8 up or from −8 down;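 note: E. coli MC1000 strain DRC41 lacking acrAB efflux pump and sulA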
[12] = probe aLefty1 binding on compound microarray – biochemical, small-molecule microarray, 635/667 nm fluorescence, primary screen (AID 1153); conditions: higher = more signal;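 note: score merges spot fluorescence with signal-to-noise ratio from the scanned slide images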
[13] = plasmodial surface anion channel blockers, osmotic lysis – cell-based, P. falciparum Indochina, OD700, 1 h, primary screen (AID 1154); conditions: P. falciparum Indochina infected RBC osmotic lysis, higher = more signal, called active from +8 up or from −8 down
[14] = plasmodial surface anion channel blockers, osmotic lysis – cell-based, P. falciparum Indochina, OD700, 2 h, primary screen (AID 1155);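 note: lysis reports solute entry through the parasite surface anion channel PSAC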; conditions: P. falciparum Indochina infected erythrocytes, higher = more signal, called active from +8 up or from −8 down
[15] = changes in parasitized red cell lysis, either direction – P. falciparum Indochina, OD700, 3 h, PSAC antagonist project, primary screen (AID 1156); conditions: P. falciparum-infected erythrocytes, osmotic lysis, higher = more signal, called active from +8 up or from −8 down
[16] = plasmodial surface anion channel blockers, osmotic lysis – cell-based, P. falciparum Indochina, OD700, 18 h, primary screen (AID 1157); conditions: P. falciparum Indochina infected erythrocytes, osmotic lysis OD700, 18 h; higher = more signal, called active from +8 up or from −8 down
[17] = S6 kinase pathway phospho-S6 level changes – cell-based, A549, cytoblot, luminescence, serum-stimulated, primary screen (AID 1158); conditions: 5 h, higher = more signal;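 note: serum-stimulated A549 lung adenocarcinoma cells; signal is phosphorylated S6 detected by cytoblot immunostaining with HRP secondary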
[18] = target: NADPH oxidase 2 (Homo sapiens) (UniProt P04839); assay: compounds shifting NOX2 Amplex Red fluorescence – cell-based, HEK293-NOX2, PMA-stimulated, NOX inhibitor project, primary screen (AID 1159); conditions: 45 min, higher = more signal, called active from +8 up or from −8 down; note: test concentration not given here
[19] = target: NADPH oxidase 4 (Homo sapiens) (UniProt Q9NPH5); assay: compounds shifting NOX4 Amplex Red fluorescence – cell-based, HEK293-NOX4, tetracycline-induced, NOX inhibitor project, primary screen (AID 1160); conditions: HEK293-NOX4, Amplex Red H2O2 fluorescence, 45 min; higher = more signal, called active from +8 up or from −8 down
[20] = target: NADPH oxidase 5 (Homo sapiens) (UniProt Q96PH1); assay: compounds shifting NOX5 Amplex Red fluorescence – cell-based, HEK293-NOX5, NOX inhibitor project, primary screen (AID 1161); conditions: HEK293-NOX5, ionomycin, 45 min, higher = more signal
Sequence of NADPH oxidase 5 (Homo sapiens) (Q96PH1 whole entry, looked up): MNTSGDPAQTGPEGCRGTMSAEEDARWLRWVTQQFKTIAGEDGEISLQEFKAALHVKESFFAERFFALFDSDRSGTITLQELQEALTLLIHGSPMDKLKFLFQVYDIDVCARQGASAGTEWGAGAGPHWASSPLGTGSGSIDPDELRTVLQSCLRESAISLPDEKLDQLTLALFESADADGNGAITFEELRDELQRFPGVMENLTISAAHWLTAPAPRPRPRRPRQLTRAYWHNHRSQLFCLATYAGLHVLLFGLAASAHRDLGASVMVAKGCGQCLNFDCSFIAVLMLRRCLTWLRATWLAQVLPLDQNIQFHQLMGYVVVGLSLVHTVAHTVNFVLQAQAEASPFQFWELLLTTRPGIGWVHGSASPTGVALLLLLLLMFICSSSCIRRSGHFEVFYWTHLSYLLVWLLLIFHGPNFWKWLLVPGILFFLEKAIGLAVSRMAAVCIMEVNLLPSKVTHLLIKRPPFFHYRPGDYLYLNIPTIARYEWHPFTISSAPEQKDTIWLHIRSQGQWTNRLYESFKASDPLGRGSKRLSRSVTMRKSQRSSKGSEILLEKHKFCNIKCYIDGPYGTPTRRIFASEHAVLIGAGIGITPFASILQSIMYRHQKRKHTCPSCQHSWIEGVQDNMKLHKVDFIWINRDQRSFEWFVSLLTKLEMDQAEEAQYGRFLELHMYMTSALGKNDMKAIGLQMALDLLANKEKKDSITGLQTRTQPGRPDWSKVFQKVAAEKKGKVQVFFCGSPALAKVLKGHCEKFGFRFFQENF

Sequence of NADPH oxidase 2 (Homo sapiens) (P04839 whole entry, looked up): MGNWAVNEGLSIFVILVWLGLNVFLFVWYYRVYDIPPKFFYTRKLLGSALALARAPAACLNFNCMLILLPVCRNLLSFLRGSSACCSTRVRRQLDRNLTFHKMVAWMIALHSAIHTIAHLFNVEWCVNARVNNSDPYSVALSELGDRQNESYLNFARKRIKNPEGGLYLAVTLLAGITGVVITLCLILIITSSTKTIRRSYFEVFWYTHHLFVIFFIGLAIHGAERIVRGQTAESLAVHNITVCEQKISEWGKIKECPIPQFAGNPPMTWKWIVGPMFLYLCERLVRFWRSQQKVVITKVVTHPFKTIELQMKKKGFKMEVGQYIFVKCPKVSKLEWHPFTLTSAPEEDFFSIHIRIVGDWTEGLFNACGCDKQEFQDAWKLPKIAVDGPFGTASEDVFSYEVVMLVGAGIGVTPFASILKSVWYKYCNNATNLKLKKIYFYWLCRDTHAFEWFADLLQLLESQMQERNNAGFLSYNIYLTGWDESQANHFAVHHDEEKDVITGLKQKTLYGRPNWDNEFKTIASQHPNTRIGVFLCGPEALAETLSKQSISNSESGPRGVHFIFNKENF
Sequence of NADPH oxidase 4 (Homo sapiens) (Q9NPH5 whole entry, looked up): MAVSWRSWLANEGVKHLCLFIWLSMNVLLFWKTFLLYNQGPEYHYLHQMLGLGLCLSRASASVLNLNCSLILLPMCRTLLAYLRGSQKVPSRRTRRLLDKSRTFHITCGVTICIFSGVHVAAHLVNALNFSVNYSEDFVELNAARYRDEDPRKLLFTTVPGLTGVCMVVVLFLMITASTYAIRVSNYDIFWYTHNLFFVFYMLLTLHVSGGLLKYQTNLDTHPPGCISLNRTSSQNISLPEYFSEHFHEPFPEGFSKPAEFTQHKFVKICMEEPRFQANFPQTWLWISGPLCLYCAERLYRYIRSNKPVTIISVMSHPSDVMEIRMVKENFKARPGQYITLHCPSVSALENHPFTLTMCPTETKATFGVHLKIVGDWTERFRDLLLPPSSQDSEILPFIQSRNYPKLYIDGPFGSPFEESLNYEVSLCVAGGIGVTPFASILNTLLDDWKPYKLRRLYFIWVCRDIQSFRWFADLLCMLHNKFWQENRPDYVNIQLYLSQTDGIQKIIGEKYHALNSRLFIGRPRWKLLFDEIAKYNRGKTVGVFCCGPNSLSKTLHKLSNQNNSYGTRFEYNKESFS
Sequence of Torsin-1A (Homo sapiens) (O14656 whole entry, looked up): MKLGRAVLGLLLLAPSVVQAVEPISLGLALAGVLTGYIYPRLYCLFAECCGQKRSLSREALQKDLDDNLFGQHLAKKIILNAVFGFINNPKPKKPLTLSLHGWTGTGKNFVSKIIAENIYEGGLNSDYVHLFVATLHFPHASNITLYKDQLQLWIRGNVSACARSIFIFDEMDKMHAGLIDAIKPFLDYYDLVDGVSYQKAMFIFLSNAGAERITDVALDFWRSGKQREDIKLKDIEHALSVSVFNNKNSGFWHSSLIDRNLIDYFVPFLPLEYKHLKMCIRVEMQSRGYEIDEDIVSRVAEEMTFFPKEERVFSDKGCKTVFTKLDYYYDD
Sequence of Streptavidin (Streptomyces avidinii) (P22629 whole entry, looked up): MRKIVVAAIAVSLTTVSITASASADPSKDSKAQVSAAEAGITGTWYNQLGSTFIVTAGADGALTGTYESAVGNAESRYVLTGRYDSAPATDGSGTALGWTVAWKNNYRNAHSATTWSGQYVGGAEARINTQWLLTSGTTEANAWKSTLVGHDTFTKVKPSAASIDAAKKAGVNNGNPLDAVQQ

Row | SMILES | composite z-score [1] | z-score [2] | z-score [3] | z-score [4] | z-score [5] | composite z-score [6] | composite z-score [7] | composite z-score (Torsin-1A (Homo sapiens) [8]) | composite z-score (Torsin-1A (Homo sapiens) [9]) | composite z-score [10] | z-score [11] | composite z-score [12] | z-score [13] | z-score [14] | z-score [15] | z-score [16] | z-score [17] | z-score [18] | z-score [19] | z-score [20]
1 | C=CCOC(=O)[C@H]1[C@@H]2C(=O)O[C@@H](c3ccccc3)[C@@H](c3ccccc3)N2[C@@H](c2ccc(OCCOC(=O)[C@H]3C[C@H]4C(=O)N[C@@H](CCCCN(C)C)C(=O)N4[C@H]3c3ccc(O)cc3)cc2)[C@]12C(=O)Nc1ccccc12 | 0.468 | -1.73 (inactive) | -0.063 (inactive) | -0.122 (inactive) | -0.322 (inactive) | -0.0375 | 0.0748 | 0.539 | 0.674 | 1.42 | -0.558 (inactive) | 1.13 | -0.862 (inactive) | 0.332 (inactive) | 3.2 (inactive) | 0.522 (inactive) | -0.259 | 2.21 (inactive) | 1.05 (inactive) | 0.576
2 | CC(C)N1C(=O)c2ccccc2[C@](C)(C(=O)O)[C@@H]1c1ccc(CO)cc1 | -0.654 | -0.328 (inactive) | 0.00934 (inactive) | -0.206 (inactive) | 0.552 (inactive) | -0.603 | -0.148 | -1.03 | -0.792 | -1.02 | -0.308 (inactive) | 0.0451 | 0.268 (inactive) | -0.103 (inactive) | 0.209 (inactive) | 0.352 (inactive) | 0.256 | 0.229 (inactive) | -0.166 (inactive) | -1.27
3 | COCCOC(=O)N1C(=O)[C@@]2(c3ccccc31)[C@H](c1ccccc1OCCO)N1[C@H](c3ccccc3)[C@H](c3ccccc3)OC(=O)[C@H]1[C@@H]2C(=O)N1CCc2cc(OC)c(OC)cc2C1 | 0.212 | -3.53 (inactive) | -1.04 (inactive) | 0.0736 (inactive) | 2.88 (inactive) | 0.02 | 0.255 | 0.517 | 0.546 | 1.24 | 0.0509 (inactive) | 0.433 | 2.79 (inactive) | 1.2 (inactive) | 1.68 (inactive) | 0.654 (inactive) | 0.0753 | 1.15 (inactive) | 0.39 (inactive) | -0.157
4 | C=CC[C@@]1(C(=O)NCC(O)CO)N=C(c2ccc(OCCCO)cc2)O[C@@H]1c1ccccc1 (stereo not given in full) | 1.19 | -0.834 (inactive) | 0.627 (inactive) | 0.685 (inactive) | -0.458 (inactive) | 0.145 | 0.524 | 0.373 | 2.47 | -0.702 | 0.529 (inactive) | 0.366 | 22.6 (active) | 4.36 (inactive) | 1.12 (inactive) | 0.394 (inactive) | -0.0453 | 0.325 (inactive) | 1.02 (inactive) | 1.69
5 | CN(C)CCCNC(=O)[C@@]1(Cc2ccccc2I)c2ccccc2C(=O)N(Cc2ccccc2Cl)[C@H]1c1ccc(CO)cc1 | 0.228 | -5.9 (inactive) | 0.599 (inactive) | 0.0548 (inactive) | 2.02 (inactive) | 0.592 | 0.397 | -0.155 | -0.609 | -0.0692 | -2.91 (inactive) | 0.208 | 10.7 (active) | 0.867 (inactive) | -0.613 (inactive) | 0.524 (inactive) | -1.27 | -10.2 (active) | -4.71 (inactive) | -5.47
6 | NC(=O)NCC#Cc1ccc2c(c1)[C@]1(C(=O)N2)[C@H](c2ccc(O)cc2)N2[C@H](c3ccccc3)[C@H](c3ccccc3)OC(=O)[C@H]2[C@@H]1C(N)=O | -0.0353 | -0.281 (inactive) | -0.125 (inactive) | -0.0515 (inactive) | 0.143 (inactive) | -0.928 | -0.105 | -1.49 | -1.74 | 0.0139 | 0.373 (inactive) | -0.127 | 0.792 (inactive) | 0.215 (inactive) | 1.15 (inactive) | 0.319 (inactive) | 0.112 | 0.408 (inactive) | -0.571 (inactive) | -0.72
7 | CC1CC/C=C\[C@H]2OC34C=CCN(Cc5ccccc5)C(=O)[C@H]3N(CCO)C(=O)[C@@H]4C2C(=O)O1 (stereo not given in full) | 0.478 | -0.273 (inactive) | 0.836 (inactive) | -0.0778 (inactive) | 0.151 (inactive) | -0.492 | -0.176 | 2.37 | 2.58 | -0.218 | 0.788 (inactive) | -0.0867 | 3.52 (inactive) | -0.133 (inactive) | 0.272 (inactive) | -0.18 (inactive) | -0.0144 | 1.66 (inactive) | 0.0441 (inactive) | 2.24
8 | NC(=O)NCC#Cc1ccc2c(c1)[C@]1(C(=O)N2)[C@H](c2ccc(O)cc2)N2[C@H](c3ccccc3)[C@H](c3ccccc3)OC(=O)[C@H]2[C@@H]1C(=O)NC[C@H](O)c1ccccc1 | -0.579 | -0.383 (inactive) | 0.502 (inactive) | 0.48 (inactive) | -0.334 (inactive) | -1.85 | -0.239 | -1.19 | -1 | -1.22 | 0.578 (inactive) | -0.316 | -0.0501 (inactive) | 0.647 (inactive) | 0.223 (inactive) | 0.363 (inactive) | -0.328 | 0.251 (inactive) | -0.258 (inactive) | -0.0927
9 | COC(=O)[C@@]1(Cc2ccccc2)[C@H]2c3cc(C(=O)N4CCCC4)n(CCO)c3C[C@H]2CN1C(=O)c1ccccc1 | 1.42 | -1.08 (inactive) | 0.0984 (inactive) | -0.189 (inactive) | 0.0581 (inactive) | 1.97 | 1.4 | 3.21 | 3.41 | -1.01 | -0.258 (inactive) | 1.89 | 0.0574 (inactive) | -0.644 (inactive) | -0.513 (inactive) | -1.61 (inactive) | 1.33 | 0.661 (inactive) | -0.517 (inactive) | -2.49
10 | O=C1C[C@@](C(=O)O)(c2ccc([N+](=O)[O-])cc2)[C@@H](c2ccc(CO)cc2)N1CC12CC3CC(CC(C3)C1)C2 | 0.319 | -5.13 (inactive) | -1.03 (inactive) | -0.322 (inactive) | 0.351 (inactive) | 0.791 | -0.0759 | 0.734 | 0.949 | 1.76 | -0.146 (inactive) | 0.0041 | 6.47 (inactive) | 0.964 (inactive) | 2.67 (inactive) | 0.279 (inactive) | 0.469 | -0.545 (inactive) | -2.72 (inactive) | -1.01
